Measurements from PubChem BioAssay (NCATS).
Results filed as inconclusive are left out. A call without a number means that no potency is given here. The source made the active and inactive calls. Calls come from the whole dose curve; as a rule, active = well fitted curve in the direction sought with a large enough effect; inconclusive = small, poorly fitted or top-dose-only effect, or another doubt; inactive = no such curve, though single readings can be large; an effect the other way counts as inactive or inconclusive.

Legend:
[1] = Vero cells viability qHTS for Zika virus inhibitors (AID 1347167)
How it was run: (§1)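 Counter-screen for cytotoxicity of hits from NS2B-NS3 protease qHTS. Overnight-attached cells (2.5 x 10^5 cells/mL, DMEM/4% FBS) were dosed in titration, incubated 24 to 48 hours, then assayed by CellTiter Glo.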

[2] = HepG2 cells viability qHTS for Zika virus inhibitors (AID 1347168)
How it was run: as §1

[3] = Tertiary RLuc qRT-PCR qHTS assay for Zika virus inhibitors (AID 1347169); note: nearly all actives have a fitted effect of over 55% in size; note: potency is the fitted concentration of half-maximal effect
How it was run: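 Vero cells (1,000 per well) plated overnight at 37 degrees C, treated with compound in DMSO, then infected with recombinant ZIKV-RLuc (Cambodian) at MOI 1-2 for 48-72 hrs. Live-cell Renilla luciferase substrate added; luminescence read after 1-1.5 hrs.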

For `Cc1cc(C)c2nc(-c3ccccn3)cc(C(=O)Nc3ccc(S(=O)(=O)Nc4onc(C)c4C)cc3)c2c1`, the outcome [1] was “inactive” and the outcome [2] was “inactive”.

In the case of `COc1cc2c(c(O)c1OC/C=C(\C)CC/C=C(/C)CCC=C(C)C)CN(C(CCC(=O)O)C(=O)O)C2=O` (configuration not stated), the outcome [1] is reported as “inactive” and the outcome [2] is reported as “inactive”.

In the case of `C=CC1(C)C=C2CC[C@H]3[C@@](C)(C(=O)O)CCC[C@]3(C)C2CC1` (some centres not stated), the outcome [1] is reported as “inactive” and the outcome [2] is reported as “inactive”.

With `COc1cc(Nc2nc3ccccc3nc2NS(=O)(=O)c2cccc(NC(=O)c3ccc(C)c(OC)c3)c2)cc(OC)c1` the outcome [1] was “inactive” and the outcome [2] was “inactive”.

With `COc1cccc(CNc2ccc(S(=O)(=O)Nc3nc4ccccc4s3)cc2)c1O` the outcome [1] was “inactive”, the outcome [2] was “inactive” and the Potency [3] was 186 nM (active).

For `COc1cc(C)c(C(=O)OC2C(C)OC(OC3CCC(C)C4C3C=C(C)C3/C(C)=C\CC/C(C)=C/C5(C)C=C(C(=O)O)C(C)CC56OC(=O)/C(=C(\O)C34C)C6=O)C(O)C2O)c(OC)c1` (configuration not stated), the outcome [1] was “inactive” and the outcome [2] was “inactive”.

In the case of `C/C(=C\CCC(C)CCO)C(=O)OC[C@H]1O[C@@H](O[C@@H]2OC=C(C(=O)O)[C@H]3CC[C@](C)(O)[C@@H]23)C(O)[C@@H](O)C1O` (some centres not stated), the outcome [1] is reported as “inactive” and the outcome [2] is reported as “inactive”.

For `CCOc1ccc(-c2cc(NC(=O)c3c(F)cccc3F)c(C(=O)O)s2)cc1`, the outcome [1] was “inactive” and the outcome [2] was “inactive”.

With `COc1cnc(-c2ccc(Cn3c(CC(C)(C)C(=O)O)c(SC(C)(C)C)c4cc(OC[C@@H]5Cc6ccccc6N5C(C)=O)ccc43)cc2)nc1` the outcome [1] was “inactive” and the outcome [2] was “inactive”.

In the case of `C=C1C2CCC3CC2(CC(O)C2(O)C1CC(OC1OC(CO)C(O)C(O)C1O)C2(C)C)CC3(C)O` (configuration not stated), the outcome [1] is reported as “inactive”, the outcome [2] is reported as “inactive” and the Potency [3] is reported as “inactive”.
